Measurements published in PubChem BioAssay AID651899 (Broad Institute, 2012).
Results with a measured potency or affinity are listed apart. A number with no mark means an inactive call. The rule behind the calls is not given here.

Experiment: cytotoxicity in HEK293 cells, dose response, cytotoxicity control, cell-based, plate reader, cherry-pick (AID 651899);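 note: cells exposed to compound for 48 hours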
Details: series mostly up to 26 µM; activity change, negative = cytotoxicity: at the top concentration

Point of comparison: `Cc1cccc(-c2nnc(SCC#N)n2-c2ccccc2)c1`, “activity change, negative = cytotoxicity” value -15.9%. Against it:
- C[C@@H]1CN([C@H](C)CO)C(=O)c2cc(C#Cc3cccnc3)cnc2O[C@H]1CN(C)S(C)(=O)=O — higher, 9.57%
- O=C(C[C@@H]1C[C@@H]2c3cc(NC(=O)c4cccnc4)ccc3O[C@@H]2[C@@H](CO)O1)NCc1cccnc1 — higher, 2.97%
- CN1CCCC1CCOC(C)(c1ccccc1)c1ccc(Cl)cc1 (centres undefined) — higher, 18.1%
- COC(=O)C[C@H]1CC[C@@H]2[C@H](COC[C@@H](O)CN2C(=O)Nc2cccc(F)c2)O1 — higher, -0.606%
- Cc1nc2nc(SCC(=O)NCCCN3CCOCC3)nn2c(C)c1Cc1ccccc1 — higher, 18.9%
- CCc1nn(CCCC(=O)N(C)Cc2ccccc2)c(=O)c2cc3occc3n12 — higher, -13.7%
- COC(=O)C1CCN(C(c2ccc(OC)c(OC)c2)c2sc3nc(C)nn3c2O)CC1 (centres undefined) — higher, 35.7%
- COc1ccc(C2c3c(-c4cc(Cl)c(C)cc4O)n[nH]c3C(=O)N2Cc2cccnc2)cc1OC (centres undefined) — higher, -10.2%
- Cc1ccc(NC(=O)CSc2nc(=O)n(CCCN3CCOCC3)c3c2CCCC3)cc1F — higher, 23.6%
- COc1ccc(C(=O)Nc2ccc(Cn3ccnc3)cc2)cc1OC — higher, 24.3%
- COc1ccc(Cc2c(-c3ccc(OC)c(OC)c3)nc3c(C)cc(Br)cn23)c(C)c1 — higher, 18.9%

For `O=C(Nc1ccc2c(c1)[C@H]1C[C@@H](CC(=O)N3CCc4ccccc4C3)O[C@@H](CO)[C@H]1O2)c1cccnc1`, the “activity change, negative = cytotoxicity” value was -13.1% [at 12 µM].

For `CC(C)(C)[S@](=O)N1Cc2cc(C(=O)NCc3ccccc3F)nc(-c3cccc(-c4cccnc4)c3)c2[C@@H]1CCO`, the “activity change, negative = cytotoxicity” value was -18.8% [at 23.5 µM].
